We go through ten compounds from ChEMBL document CHEMBL3988442, “University of Dundee, Small-Polar-MMV Screening Library” (2021).

For some assays here: Results with a measured potency or affinity are listed apart.

Common to all, as to set-up: scale not given: direction of the effect not stated beside the values
Assay [1] has as its target Protein translocase subunit SecA (Escherichia coli (strain K12)) (UniProt P10408). Briefly: Assay to Identify E. coli SecA ATPase Inhibitors. The format is functional. The settings on record: 30 µM.
The target of assay [2] is T1, Ubiquitin-activating enzyme e1, putative (Leishmania donovani (strain BPK282A1)) (UniProt E9BSI1).
T1 sequence (whole entry): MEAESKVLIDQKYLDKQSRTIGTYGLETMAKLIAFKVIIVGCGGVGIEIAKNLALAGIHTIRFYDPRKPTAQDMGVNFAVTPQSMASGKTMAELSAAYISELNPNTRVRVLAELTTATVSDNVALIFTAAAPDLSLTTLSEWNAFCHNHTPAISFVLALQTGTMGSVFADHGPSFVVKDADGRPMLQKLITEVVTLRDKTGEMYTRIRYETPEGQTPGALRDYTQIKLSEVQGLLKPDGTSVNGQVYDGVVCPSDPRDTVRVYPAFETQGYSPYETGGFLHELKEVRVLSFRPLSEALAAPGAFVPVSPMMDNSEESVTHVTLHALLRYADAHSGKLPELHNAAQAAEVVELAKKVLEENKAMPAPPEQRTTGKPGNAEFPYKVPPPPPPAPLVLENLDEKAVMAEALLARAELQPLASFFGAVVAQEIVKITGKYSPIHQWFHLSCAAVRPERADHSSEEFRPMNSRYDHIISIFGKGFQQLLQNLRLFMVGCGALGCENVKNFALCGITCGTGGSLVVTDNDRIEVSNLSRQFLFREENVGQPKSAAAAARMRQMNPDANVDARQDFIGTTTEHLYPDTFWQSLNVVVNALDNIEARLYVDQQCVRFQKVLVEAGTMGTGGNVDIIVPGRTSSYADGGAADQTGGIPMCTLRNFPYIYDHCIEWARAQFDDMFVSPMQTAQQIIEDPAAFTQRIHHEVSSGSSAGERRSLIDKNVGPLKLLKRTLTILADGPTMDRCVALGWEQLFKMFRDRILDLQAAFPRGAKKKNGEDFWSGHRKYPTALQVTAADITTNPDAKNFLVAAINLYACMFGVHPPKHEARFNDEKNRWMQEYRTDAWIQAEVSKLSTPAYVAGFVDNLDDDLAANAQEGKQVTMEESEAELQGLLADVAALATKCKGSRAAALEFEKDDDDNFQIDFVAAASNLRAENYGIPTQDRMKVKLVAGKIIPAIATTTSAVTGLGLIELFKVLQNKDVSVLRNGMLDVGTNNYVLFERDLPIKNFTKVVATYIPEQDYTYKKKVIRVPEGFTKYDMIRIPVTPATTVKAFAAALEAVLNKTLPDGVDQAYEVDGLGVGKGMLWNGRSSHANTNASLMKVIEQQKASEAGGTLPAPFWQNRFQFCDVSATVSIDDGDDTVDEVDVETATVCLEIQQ
Briefly: Leishmania donovani Ubiquitin Activating Enzyme (LdE1). The format is functional. Conditions: 30 µM.

The target in assay [3] is AMP-activated protein kinase, AMPK (Homo sapiens) (UniProt P54646+O43741+P54619+Q9UGJ0+Q9Y478+Q13131+Q9UGI9). Put plainly: AMP-dependent Kinase enzyme assay. An in vitro enzyme assay that detects ADP turnover that is directly proportional to AMPK activity. This uses naive AMPK that is activated during the assay with MK-8722. It counts as functional. The settings on record: 30 µM.

In assay [4] the target is Sialic acid-binding Ig-like lectin 9 (Homo sapiens) (UniProt Q9Y336). Briefly: Hs-Siglec9 ALPHAscreen SOP 20170721. Conditions: 10 µM. A general note: Bead proximity is the source of the signal in Alpha formats.
The next assay relates to Trypanosoma cruzi. Briefly: Trypanosoma cruzi phosphomannomutase and mannose-1-phosphate guanylyltransferase assay. It counts as functional. Conditions: 10 µM.
In assay [5] the target is T2, Arginase-2, mitochondrial (Homo sapiens) (UniProt P78540).
T2 sequence (whole entry): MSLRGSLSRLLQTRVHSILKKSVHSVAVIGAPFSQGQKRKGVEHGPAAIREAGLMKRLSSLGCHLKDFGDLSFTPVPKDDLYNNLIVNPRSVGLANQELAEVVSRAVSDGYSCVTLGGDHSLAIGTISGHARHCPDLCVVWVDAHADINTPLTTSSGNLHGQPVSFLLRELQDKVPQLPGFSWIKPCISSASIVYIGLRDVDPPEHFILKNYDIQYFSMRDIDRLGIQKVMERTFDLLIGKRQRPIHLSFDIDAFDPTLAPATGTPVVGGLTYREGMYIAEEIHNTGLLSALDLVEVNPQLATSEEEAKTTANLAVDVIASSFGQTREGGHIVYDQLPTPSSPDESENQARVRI
Briefly: in vitro enzyme assay to detect the production of urea directly proportional to the activity of Arginase II. Further: in the data most compounds retested in dose-response had high values. Conditions: 33.3 µM. The format is functional.

The target in assay [6] is T3, Proteasome subunit beta (Trypanosoma cruzi) (UniProt O96673).
T3 sequence (whole entry): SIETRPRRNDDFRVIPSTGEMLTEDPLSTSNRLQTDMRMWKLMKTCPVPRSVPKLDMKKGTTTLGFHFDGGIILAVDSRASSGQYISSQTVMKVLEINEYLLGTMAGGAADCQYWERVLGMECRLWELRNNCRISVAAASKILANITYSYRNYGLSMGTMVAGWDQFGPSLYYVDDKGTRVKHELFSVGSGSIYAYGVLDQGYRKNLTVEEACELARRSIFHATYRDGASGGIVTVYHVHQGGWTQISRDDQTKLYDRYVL
Put plainly: Trypanosoma cruzi proteasome chymotrypsin-like activity (TcProtChymo) assay. Further: in the data most compounds retested in dose-response had high values. The format is functional. Conditions: 9.37 µM.

A further assay is filed under the species Homo sapiens. Briefly: To identify inhibition of the IFN signalling (Jak-Stat) pathway via expression of an eGFP reporter gene under the control of an IFN-stimulated response element (ISRE) containing MxA promoter. It counts as functional. Conditions: 30 µM. (In general: A reporter such as luciferase makes a cellular process visible.)
Assay [7] has as its target T4, Tyrosyl-tRNA synthetase, putative (Trypanosoma cruzi (strain CL Brener)) (UniProt Q4DSP6).
T4 sequence (whole entry): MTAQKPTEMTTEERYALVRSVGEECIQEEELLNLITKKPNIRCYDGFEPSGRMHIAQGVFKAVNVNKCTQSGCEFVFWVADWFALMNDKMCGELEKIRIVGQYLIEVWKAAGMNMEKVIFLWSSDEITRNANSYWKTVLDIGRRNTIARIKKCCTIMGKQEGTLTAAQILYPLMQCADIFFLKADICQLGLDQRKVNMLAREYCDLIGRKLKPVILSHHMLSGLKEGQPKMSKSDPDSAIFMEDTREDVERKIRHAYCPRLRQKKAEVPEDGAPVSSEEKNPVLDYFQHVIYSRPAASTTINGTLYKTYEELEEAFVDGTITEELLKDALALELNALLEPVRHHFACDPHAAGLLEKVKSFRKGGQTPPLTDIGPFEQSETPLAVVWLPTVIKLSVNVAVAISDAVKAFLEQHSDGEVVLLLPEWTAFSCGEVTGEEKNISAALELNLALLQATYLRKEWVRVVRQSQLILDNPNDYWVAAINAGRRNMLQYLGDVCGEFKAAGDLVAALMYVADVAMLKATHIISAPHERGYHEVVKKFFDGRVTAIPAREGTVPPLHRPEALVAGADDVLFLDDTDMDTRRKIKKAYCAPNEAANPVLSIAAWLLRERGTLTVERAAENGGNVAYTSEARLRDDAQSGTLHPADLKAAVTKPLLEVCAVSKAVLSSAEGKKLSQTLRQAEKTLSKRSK
Briefly: Trypanosoma cruzi tyrosyl tRNA synthetase (TcYRS) _High Tyrosine SOP. Further: in the data most compounds retested in dose-response had high values. It counts as functional. The settings on record: 30 µM.

Assay [8] has as its target T4, Tyrosyl-tRNA synthetase, putative (Trypanosoma cruzi (strain CL Brener)). Put plainly: Trypanosoma cruzi tyrosyl tRNA synthetase (TcYRS) SOP. The settings on record: 30 µM. It counts as functional.
Assay [9] concerns the target Chromo domain-containing protein 1 (Saccharomyces cerevisiae (strain ATCC 204508 / S288c) (Baker's yeast)) (UniProt P32657). Put plainly: ScCHD-1 Enzyme Inhibition Assay. Further: in the data most compounds retested in dose-response had high values. It counts as functional. The settings on record: 30 µM.

Protein translocase subunit SecA (Escherichia coli (strain K12)), sequence (P10408 whole entry): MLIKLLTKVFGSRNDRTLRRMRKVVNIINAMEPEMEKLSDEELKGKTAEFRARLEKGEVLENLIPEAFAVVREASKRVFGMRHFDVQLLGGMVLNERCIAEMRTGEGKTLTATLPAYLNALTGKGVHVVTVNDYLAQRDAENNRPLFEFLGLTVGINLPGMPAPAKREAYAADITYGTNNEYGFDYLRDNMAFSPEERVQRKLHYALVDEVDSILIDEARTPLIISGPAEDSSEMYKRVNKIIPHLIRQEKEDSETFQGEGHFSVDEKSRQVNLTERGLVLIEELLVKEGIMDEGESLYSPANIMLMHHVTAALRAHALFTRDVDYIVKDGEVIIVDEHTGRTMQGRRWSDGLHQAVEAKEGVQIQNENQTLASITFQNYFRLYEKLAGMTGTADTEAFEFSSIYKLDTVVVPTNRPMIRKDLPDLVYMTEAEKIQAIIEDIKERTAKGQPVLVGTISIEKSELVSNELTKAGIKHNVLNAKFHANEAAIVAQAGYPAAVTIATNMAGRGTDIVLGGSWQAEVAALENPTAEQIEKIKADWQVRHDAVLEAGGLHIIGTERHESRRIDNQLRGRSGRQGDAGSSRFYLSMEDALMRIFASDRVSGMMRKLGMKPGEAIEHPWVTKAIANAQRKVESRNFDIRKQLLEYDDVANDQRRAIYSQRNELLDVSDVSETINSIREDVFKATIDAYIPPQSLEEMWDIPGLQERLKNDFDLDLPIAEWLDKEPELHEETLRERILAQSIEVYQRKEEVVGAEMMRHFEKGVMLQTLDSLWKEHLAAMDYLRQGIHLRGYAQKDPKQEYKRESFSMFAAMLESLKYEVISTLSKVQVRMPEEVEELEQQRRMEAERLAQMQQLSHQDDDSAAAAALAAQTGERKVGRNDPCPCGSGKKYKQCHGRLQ
Sialic acid-binding Ig-like lectin 9 (Homo sapiens), sequence (Q9Y336 whole entry): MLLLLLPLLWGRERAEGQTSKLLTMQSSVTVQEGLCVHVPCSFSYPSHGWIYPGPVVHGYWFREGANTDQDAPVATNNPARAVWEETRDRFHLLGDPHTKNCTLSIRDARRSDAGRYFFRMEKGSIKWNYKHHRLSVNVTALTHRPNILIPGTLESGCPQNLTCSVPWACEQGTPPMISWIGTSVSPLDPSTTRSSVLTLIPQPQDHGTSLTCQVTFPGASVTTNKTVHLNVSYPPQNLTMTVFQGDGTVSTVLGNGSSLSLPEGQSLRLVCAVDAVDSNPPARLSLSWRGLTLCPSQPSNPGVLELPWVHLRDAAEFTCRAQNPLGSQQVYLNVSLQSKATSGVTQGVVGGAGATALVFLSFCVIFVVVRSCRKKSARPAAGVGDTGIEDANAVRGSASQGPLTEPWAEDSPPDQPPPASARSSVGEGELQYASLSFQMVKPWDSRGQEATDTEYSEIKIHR
Chromo domain-containing protein 1 (Saccharomyces cerevisiae (strain ATCC 204508 / S288c) (Baker's yeast)), sequence (P32657 whole entry, the tested form may be a part): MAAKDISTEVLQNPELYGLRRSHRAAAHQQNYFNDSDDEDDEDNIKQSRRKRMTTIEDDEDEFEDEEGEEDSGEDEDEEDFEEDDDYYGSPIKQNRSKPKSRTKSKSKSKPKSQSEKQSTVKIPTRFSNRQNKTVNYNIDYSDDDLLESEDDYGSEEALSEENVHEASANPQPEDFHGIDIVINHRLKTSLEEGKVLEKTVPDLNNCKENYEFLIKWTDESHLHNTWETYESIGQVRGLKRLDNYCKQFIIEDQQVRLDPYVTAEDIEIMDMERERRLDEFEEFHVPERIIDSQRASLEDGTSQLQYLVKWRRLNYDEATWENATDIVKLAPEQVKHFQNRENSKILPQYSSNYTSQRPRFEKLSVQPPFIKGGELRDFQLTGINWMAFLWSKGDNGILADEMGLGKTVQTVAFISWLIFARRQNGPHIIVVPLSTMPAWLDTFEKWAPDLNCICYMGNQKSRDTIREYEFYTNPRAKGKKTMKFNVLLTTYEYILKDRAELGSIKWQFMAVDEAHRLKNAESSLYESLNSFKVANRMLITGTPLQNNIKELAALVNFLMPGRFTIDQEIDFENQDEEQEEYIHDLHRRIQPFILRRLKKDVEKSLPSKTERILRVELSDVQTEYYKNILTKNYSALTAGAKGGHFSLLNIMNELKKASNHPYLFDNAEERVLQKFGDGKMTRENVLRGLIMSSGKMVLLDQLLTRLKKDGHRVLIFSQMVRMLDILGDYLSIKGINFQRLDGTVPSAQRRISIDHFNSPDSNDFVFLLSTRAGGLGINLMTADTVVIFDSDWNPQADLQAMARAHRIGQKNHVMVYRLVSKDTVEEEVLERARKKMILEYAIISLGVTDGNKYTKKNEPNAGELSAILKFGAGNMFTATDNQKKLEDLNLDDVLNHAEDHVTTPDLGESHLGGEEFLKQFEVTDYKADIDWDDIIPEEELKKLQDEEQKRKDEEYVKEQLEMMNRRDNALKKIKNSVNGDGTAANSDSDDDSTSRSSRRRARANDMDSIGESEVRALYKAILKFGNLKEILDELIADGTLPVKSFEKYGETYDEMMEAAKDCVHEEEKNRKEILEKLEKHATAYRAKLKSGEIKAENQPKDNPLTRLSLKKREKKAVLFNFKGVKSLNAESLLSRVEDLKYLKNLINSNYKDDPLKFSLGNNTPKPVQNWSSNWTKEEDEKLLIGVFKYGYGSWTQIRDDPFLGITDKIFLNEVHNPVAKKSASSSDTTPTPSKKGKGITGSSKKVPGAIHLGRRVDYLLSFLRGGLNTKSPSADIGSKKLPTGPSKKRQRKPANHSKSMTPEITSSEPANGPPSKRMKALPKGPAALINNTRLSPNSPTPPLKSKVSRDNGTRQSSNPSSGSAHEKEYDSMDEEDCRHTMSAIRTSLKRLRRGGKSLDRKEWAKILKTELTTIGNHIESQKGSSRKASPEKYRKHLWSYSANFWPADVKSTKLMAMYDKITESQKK

For the compound `O=C(c1cccs1)N1CCC2(C1)c1ccccc1S(=O)(=O)N2CC1CC1` (stereo not given), the Percent Effect in [1] is -4.28%; in [2], 2.67%; in assay [3], 12.3%; in assay [4], 1.53%; in the assay with Trypanosoma cruzi, -0.197%; in assay [5], -8.62%. For the same compound, the Percent Effect in assay [6] turned out to be 2.03%; in the assay listed under Homo sapiens, 17.7%; in assay [7], 5.32%; in assay [8] it was 6.41%; in assay [9] it was 1.11%.
In the case of `CC(C)C(Sc1nnc(C2CC2)n1C1CC1)C(=O)NCc1cccnc1` (stereo not given), the Percent Effect was 1.83% in assay [1]; -2.6% in [2]; -2.77% in assay [3]; 5.12% in [4]; 5.24% in the assay on Trypanosoma cruzi; -1.42% in assay [5]. Moreover, the Percent Effect in [6] is 3.21%; in the assay listed under Homo sapiens, -24.2%; in [7] it was 5.83%; in assay [8] it was 12.2%; in [9] it was -8.74%.
`CC(NC(=O)CSCC#N)c1cccc(NC(=O)c2ccccc2)c1` (stereo not given): the Percent Effect in assay [1] was -6.35%; in assay [2] it was 15.8%; in assay [3], -4.8%; in assay [4] it was 13.9%; with Trypanosoma cruzi, 4.76%; in assay [5], 1.08%. In addition, the Percent Effect is 8.38% in assay [6]; 12.6% in the assay filed under Homo sapiens; 5.42% in [7]; 23.5% in [8]; -7.99% in [9].
Consider `NC(=O)c1ccc(NC(=O)CCN2CCCC(N3CCCC3)C2)cc1` (stereo not given), for which the Percent Effect in assay [1] is -9.36%; in assay [2] it was 13.5%; in assay [3], -4.04%; in assay [4] it was 16.5%; in the assay with Trypanosoma cruzi it was 8.98%; in assay [5], 22.5%. Moreover, the Percent Effect in assay [6] is 9.38%; in the assay filed under Homo sapiens, 19.4%; in assay [7], 9.9%; in assay [8], 15.8%; in assay [9], -5.57%.
`CCN(CC)CC1CN(CCc2ccccc2)Cc2nccn2C1` (stereo not given): the Percent Effect was -3.63% in [1]; -2.74% in assay [2]; 1.1% in assay [3]; 4.51% in assay [4]; 3.77% with Trypanosoma cruzi; -1.6% in assay [5]. For the same compound, the Percent Effect in assay [6] was 1.28%; in the assay filed under Homo sapiens, 2.5%; in assay [7], 7.29%; in [8] it was 8.64%; in assay [9], -0.569%.
Consider `CN(C)C(=O)C1CN(Cc2cscn2)CCN(S(C)(=O)=O)C1` (stereo not given), for which the Percent Effect was -11.5% in [1]; 17.6% in assay [2]; -0.331% in [3]; 3.06% in assay [4]; 1.98% in the assay with Trypanosoma cruzi; -1.16% in assay [5]. In addition, the Percent Effect in [6] is 6.55%; in the assay filed under Homo sapiens, 2.48%; in [7], 7.53%; in [8], 19.5%; in assay [9], -22.4%.
Consider `O=C(c1cccc(CNCC2CNc3ccnn3C2)c1)N1CCCC1` (stereo not given), for which the Percent Effect is -3.44% in assay [1]; 8.86% in assay [2]; -18.1% in assay [3]; -4.78% in assay [4]; 4.41% in the assay on Trypanosoma cruzi; -4.09% in [5]. Further, the Percent Effect in assay [6] is 18.4%; in the assay filed under Homo sapiens, 6.92%; in assay [7], 8.33%; in assay [8] it was 10.1%; in [9], -18.2%.
`Cc1cc(-c2cnc(N3CCN(C)CC3)nc2-c2ccc(C)s2)on1`: the Percent Effect in assay [1] is -2.21%; in [2] it was -1.35%; in assay [3] it was 10.6%; in assay [4] it was 0.731%; in the assay with Trypanosoma cruzi, -4.15%; in assay [5], 2.09%. Moreover, the Percent Effect in assay [6] was 2.81%; in the assay listed under Homo sapiens it was -1.59%; in [7], 1.07%; in [8], 6.49%; in [9], -16.5%.
Take `Cc1cnn(CC2CN(c3ncnc4ccccc34)CCO2)c1` (stereo not given): the Percent Effect was -1.94% in assay [1]; -7.59% in [2]; 1.23% in assay [3]; 9.68% in [4]; 8.03% with Trypanosoma cruzi; -1.14% in assay [5]. In addition, the Percent Effect in [6] is 1.39%; in the assay filed under Homo sapiens, 37.6%; in [7], 1.48%; in assay [8], 1.27%; in assay [9], -3.24%.
As to `CNc1nc2c(s1)C(c1cccc(F)c1F)CC(=O)N2` (stereo not given), the Percent Effect in assay [1] is -2.38%; in assay [2], 13.2%; in assay [3], -61.3%; in assay [4], -2.61%; in the assay on Trypanosoma cruzi, 0.876%; in assay [5] it was 4.73%. Also, the Percent Effect in assay [6] was 18.9%; in the assay listed under Homo sapiens it was 7.67%; in [7], -11.7%; in [8], -13%; in assay [9], -8.74%.
